# ChEMBL document CHEMBL4513216, “Probing the Open Global Health Chemical Diversity Library for Multistage-Active Starting Points for Next-Generation Antimalarials” (ACS Infect Dis, 2020)
# The whole screen tested about 68,000 compounds, of which about 2,700 (4%) showed an effect of 50% or more. This excerpt belongs to a sample that is enriched for strong results.
# Test system: Plasmodium berghei
# Assay: Screen against P. berghei liver stage (PbLuc), transformed with Luciferase, at 2uM
# Type: functional, HepG2
# Conditions: tested at 2 uM
row,Compound,INHIBITION
1,O=C(Nc1ccc(-c2ccccc2)cc1)N1C[C@@H]2CNC[C@]2(C(=O)O)C1,51.42%
2,Cc1noc2ncc(C(=O)N3CCCC3c3cnn(C)c3)cc12 (stereo not given),26.71%
3,NC(=O)CN1CCC(C(=O)NCc2nc(-c3ccc(F)cc3)cs2)CC1,14.19%
4,CN(C)C(=O)CO[C@@H]1CN(Cc2ccccc2)[C@@H]2CCCO[C@@H]21,52.66%
5,CC(=O)NC(Cc1c[nH]c2cc(F)ccc12)C(=O)Nc1nonc1C (stereo not given),46.43%
6,COc1ccc(C(C)N2CCN(Cc3nccn3C)CC2)cc1Cl (stereo not given),18.31%
7,COc1cccc(CC(=O)N2CCCC(n3nc(C)cc3C)C2)c1 (stereo not given),62.75%
8,O=C(Cc1cccnc1)N1CCCC(n2cncn2)C1 (stereo not given),-7.82%
9,Cc1[nH]c2cc(C3CCN(C(=O)c4ccccn4)CC3)nn2c(=O)c1C,9.9%
10,Cc1cc(CN2CCC(C3Nc4ccccc4S(=O)(=O)N3)CC2)oc1C (stereo not given),22.81%
11,Cc1cc(C(F)(F)F)nn1CCCNC(=O)C1CCC1,31.12%
12,CCCN1CCN(C(=O)c2scnc2C)CC1,-21.84%
13,Cn1cc(C(=O)N2CCSc3ccccc32)ccc1=O,50.05%
14,O=S1(=O)NCC2(CCCN(Cc3ccccn3)C2)Oc2ncccc21 (stereo not given),-30.35%
15,Cc1nc(C)c(C(=O)N2CCCc3c(F)ccc(F)c32)o1,44.71%
16,O=C(COC[C@]12COC[C@H]1CN(C1CCC1)C2)N1CCCC1,-37.65%
17,Cc1ccc(SCCN(C)C(=O)c2cn(C3CCC(N)CC3)nn2)cc1 (stereo not given),40.47%
18,CCc1n[nH]c(C2CN(C(=O)c3nc(C)ncc3Cl)CCO2)n1 (stereo not given),63.95%
19,Cn1cc(CN2CCN(CC3(c4ccccc4)CC3)CC2)cn1,27.03%
20,O=S1(=O)CCCN1Cc1coc(-c2cccs2)n1,21.33%
21,CC(C#N)(NC(=O)COc1ccccc1Br)C1CC1 (stereo not given),8.78%
22,O=C(NCCc1ccccc1)N1C[C@@H]2C[C@H](C(=O)N3CCCC3)[C@H](C1)O2,-0.89%
23,CCN1CCNC(=O)C12CCN(S(=O)(=O)c1ccccc1)CC2,-2%
24,COCc1ncc(CN2CCC3(CCNCC3)CC2)cn1,-8.84%
25,C=c1ncsc1=C1NN=C(C2CCCN2C(=O)CCn2ccc(C)n2)O1 (stereo not given),-16.2%
26,O=C(CC1CCN(c2cccnn2)CC1)Nc1nncs1,-24.13%
27,Cn1cccc1C(=O)N1CC[C@H]2[C@H]1CCN2CC1CC1,-0.23%

row,Compound,INHIBITION
1,CC(=O)N(Cc1ncc(C)o1)C1CCN(CCc2cnn(C)c2)C1 (stereo not given),9.83%
2,CC(=O)NCCc1ccc(S(=O)(=O)N(C)C(C)C(C)(C)C)s1 (stereo not given),32.1%
3,CCN(C)S(=O)(=O)N1C[C@H]2CC[C@@H](C1)N(Cc1cscn1)C2=O,48.21%
4,COc1cccc(CN2CCC(CO)(Cc3ccc(Cl)cc3)CC2)c1O,71.83%
5,Cc1ccc(CN(C(=O)NCC2CCCO2)C2CC2)o1 (stereo not given),57.85%
6,CN(C)c1nc(N)nc(CN2CCCC2c2cccs2)n1 (stereo not given),-43.18%
7,CCn1ccnc1CN1CCNCC1C (stereo not given),-47.18%
8,CCN(C(=O)Nc1cccnc1OC)C1CC1,-14.3%
9,Cc1nn(C)c(C)c1CC(=O)N1CCCC(n2ccnc2C)C1 (stereo not given),45.83%
10,CCN1CCN(C2CCN(Cc3nnc(C4CC4)o3)CC2)C1=O,-8.9%
11,c1cn(Cc2ccc(N3CCCN(C4CCCC4)CC3)nc2)cn1,4.63%
12,O=C1COC2(CCN(Cc3cccnc3)CC2)CN1,11.87%
13,N#Cc1cc(F)c(N2CCC(NS(=O)(=O)c3cccs3)CC2)c(F)c1,24.17%
14,Cc1nnc([C@@H]2C[C@H]3CN(C4CCC4)C[C@H]3O2)[nH]1,4.07%
15,CC(=O)N1CC[C@H]2OCC[C@@]2(C(=O)NCc2cnc(C)cn2)C1,-41.74%
16,CSc1ccc(NCc2csc(CS(C)(=O)=O)n2)cc1F,28.95%
17,COCC1CN(CCOc2ccc(Cl)cc2)Cc2c1cnn2C (stereo not given),-17.24%
18,CCN(CC)CCN1CCO[C@H]2[C@@H](OCc3ccccn3)CC[C@@H]21,-31.4%
19,Cc1nc(C(=O)N2CCOC(Cc3ccccc3)C2)co1 (stereo not given),5.76%
20,O=C(NCCc1ccncc1)[C@H]1C[C@@H]2CCN(c3nncs3)C[C@H]2O1,62.15%
21,CNC(=O)CN1C(=O)CN(C(=O)COC)CCC(OC)c2ccccc21 (stereo not given),-8.2%
22,COc1ccccc1C1CCN(c2ccc3cc[nH]c3n2)CC1,76.27%
23,CN(C)CC(c1ccccc1)N(C)C(=O)c1cccc(NCC(=O)O)c1 (stereo not given),8.26%
24,NC(=O)N1CCc2ncc(CNC(=O)CC3CC3)n2CC1,25.08%
25,CCc1nc(C2CCCN2Cc2ccno2)no1 (stereo not given),-62.13%
26,CNC(=O)NC(=O)CN1CCc2c(Br)ccc(F)c2C1,-20.8%
27,CCn1c(CN2CCCN(C(=O)OC)CC2)nc2c(F)cccc21,20.28%

row,Compound,INHIBITION
1,COc1cccc(-c2noc(C3CCN(Cc4ccc(C)cc4)C3)n2)c1 (stereo not given),58.96%
2,Cc1cnc(N2CCC3(CCCN3C(=O)c3ccco3)CC2)nc1,26.01%
3,O=C(NCCCc1nc(=O)[nH][nH]1)Nc1cccc(F)c1,52.85%
4,Cn1cccc1CN1CCC2(CCCN(C(=O)c3cccnc3)C2)CC1,61.08%
5,CCS(=O)(=O)c1ncc(CN(C)Cc2ccccn2)n1CCOC,-40.94%
6,CC(C)NC1CCc2c(ccc(=O)n2CCN2CCOCC2)C1 (stereo not given),-21.78%
7,CCOC(=O)N1CCc2ccccc2C12CCNCC2,4.38%
8,O=C(O)[C@@H]1CN(C(=O)c2ccc3[nH]nnc3c2)C[C@H]1c1ccccc1,39.57%
9,Cc1ccc(N2CCO[C@H]3CN(Cc4ccccn4)C[C@H]32)nn1,4.99%
10,O=C(CSc1nnc[nH]1)NCc1sccc1Br,32.1%
11,OCCOc1ccc(NCc2cc(F)cc3cccnc23)cn1,45.56%
12,c1ccc(OC2COC3(CCN(CC4CC4)CC3)C2)nc1 (stereo not given),-17.63%
13,O=C(Cc1ccsc1)NCCc1ccoc1,42.8%
14,O=C(c1ccccc1)N1CCOC2(CCN(Cc3cccs3)CC2)C1,20.51%
15,CN(C)C(=O)[C@@H]1C[C@@H]2[C@@H](CCN2Cc2nccs2)O1,55.11%
16,CN1CCCCC[C@@H]2[C@@H]1[C@H](c1ccccc1)CN2C(=O)c1cccnc1,31.28%
17,CN(Cc1ccc(F)cc1)C(=O)CN1CCOC(Cn2cncn2)C1 (stereo not given),2.08%
18,O=C(O)c1cc(-c2ccoc2)cc(S(=O)(=O)N2CCSCC2)c1,7.09%
19,COc1ccccc1C(=O)N1CCC(Oc2ccc(C#N)cn2)CC1,64.74%
20,Cc1ccc(C(=O)N2CC[C@@]3(O)CCCC[C@H]3C2)cc1,16.45%
21,C[C@@H]1C[C@@H]2CCN(Cc3ccccn3)C[C@H]2O1,2.98%
22,CN(CC(=O)NCC(=O)Nc1ccc(F)cc1)Cc1cccs1,69.13%
23,O=C(NCCc1noc(C2CCCO2)n1)c1cn2ccsc2n1 (stereo not given),40.88%
24,COc1cccc(CN(Cc2ccco2)Cc2[nH]cnc2C)c1,28.07%
25,O=C1NC[C@@]2(C(=O)O)CN(Cc3cccc(CN4CCOCC4)c3)C[C@@H]12,34.46%
26,CC(C)N1[C@@H](C(=O)NCC2CC2)C[C@@H]2CN(Cc3ccco3)C[C@@H]21,28.2%
27,O=C1NCCN1C1CCN(Cc2nc(-c3ccc(F)cc3)no2)CC1,21.39%

row,Compound,INHIBITION
1,Cc1ccc(N2C(=O)N[C@@H]3CCN(C(=O)C4CCCC4)[C@@H]3C2=O)cc1,-28.91%
2,COc1ccc2c(C)c(C(=O)N3CCC(NC(C)=O)C3)oc2c1 (stereo not given),-41.96%
3,CCN(CC)S(=O)(=O)N(C)Cc1ccc2c(c1)OCCO2,8.06%
4,OCCn1nccc1C1CCN(CCOc2ccccc2F)CC1,17.31%
5,CCC1(C)Cc2ccccc2-c2nc(NCCCO)nc(O)c21 (stereo not given),44.7%
6,COCc1nn(C(C)C)c2c1CCN(Cc1ccoc1)C2,6.35%
7,Cc1nnc(SCCC(=O)N(C)Cc2ccc(F)cc2Cl)[nH]1,52.98%
8,CCN1C[C@@H]2C[C@H](C(=O)NCc3cccnc3)[C@H](C1)O2,-19.81%
9,Cc1occc1C(=O)NCC(O)c1ccc(Cl)s1 (stereo not given),43.44%
10,Cc1cc(F)c(S(=O)(=O)N(C)CCn2cccn2)cc1F,50.03%
11,Cn1cc(CN(CC2(O)CCNC2)C2CCCCC2)cn1 (stereo not given),60.64%
12,CCN1CCc2c(cccc2NC(=O)CN(C)C2CCSC2)C1 (stereo not given),49.21%
13,O=C(NC1CC1)[C@H]1C[C@@H]2CCN(Cc3ccc4c(c3)OCO4)C[C@@H]2O1,14%
14,CC(C)C[C@H](N)COc1cccc(F)c1Oc1ccc(Cl)cc1,32.24%
15,COc1cccc(CN2CCOC(c3cnccn3)C2)c1F (stereo not given),4.47%
16,CCCN1C[C@@H]2CC[C@H]1CN(Cc1ccc(Cn3cccn3)cc1)C2,75.43%
17,Cc1ncc(CN2CCC(c3nc4cc(Cl)ccc4o3)CC2)s1,56.38%
18,CC(C)n1cc(N2CC(C(=O)N3CCCC3)CC2=O)cn1 (stereo not given),-69.99%
19,Cc1noc(C)c1CNCC1COCc2c(-c3ccsc3)nnn2C1 (stereo not given),7.68%
20,Cc1cnn(CC2CN(CCCc3nc4ccccc4o3)CCO2)c1 (stereo not given),5.14%
21,COc1c(C2CCCN2Cc2noc(C)n2)c(C)nn1C (stereo not given),21.83%
22,Cc1cc(-c2nc(-c3cccc(CN4CCOCC4)c3)no2)no1,53.19%
23,C=C(C)COc1cccc(CN(C)C(C)c2nccs2)c1 (stereo not given),-10.78%
24,C/C(NC(=O)c1ccccn1)=C1\C(=O)C[C@@H]2[C@H]1C2(C)C,52.74%
